Measurements reported in PubChem BioAssay (NCATS).
Values without a mark were called inactive. For some of these results: Entries with a potency or affinity are not part of this list. Active and inactive are the calls of the source. No rule for the calls is given here.

Key:
[1] = Ebola virus entry assay, green fluorescence channel
[2] = Ebola virus entry assay, blue channel fluorescence
[3] = Ebola virus entry assay, ratio channel
[4] = Ebola virus entry assay, reporter ratio channel; Channel type: primary
For efficacy in this document: 0% is about no effect.

N/C(=N\N=C\c1ccc(Cl)cc1)N/N=C/c1ccc(Cl)cc1
efficacy [1]: -188% | AC50 [2]: 39.8 µM (active) | outcome [3]: inactive | AC50 [4]: 39.8 µM (active)

CN1CCCC(CC2c3ccccc3Sc3ccccc32)C1 (stereo not drawn)
efficacy [1]: -153% | AC50 [2]: 5.62 µM (active) | AC50 [3]: 3.16 µM (active) | AC50 [4]: 3.16 µM (active)

CCCCC1C(=O)N(c2ccccc2)N(c2ccc(O)cc2)C1=O (stereo not drawn)
efficacy [1]: 73.1% | AC50 [2]: 28.2 µM (active) | outcome [3]: inactive | AC50 [4]: 39.8 µM (active)

NC(=NCCCCCCN=C(N)/N=C(\N)Nc1ccc(Cl)cc1)/N=C(\N)Nc1ccc(Cl)cc1
efficacy [1]: -197% | AC50 [2]: 39.8 µM (active) | outcome [3]: inactive | AC50 [4]: 39.8 µM (active)

NCc1ccccc1Sc1ccccc1CO
efficacy [1]: 118% | AC50 [2]: 39.8 µM (active) | AC50 [3]: 20 µM (active) | AC50 [4]: 20 µM (active)

Cc1ccc(N(CC2=NCCN2)c2cccc(O)c2)cc1
efficacy [1]: 66% | AC50 [2]: 35.5 µM (active) | AC50 [3]: 31.6 µM (active) | AC50 [4]: 31.6 µM (active)

CCO[C@@H]1O[C@H](C(COCc2ccccc2)OCc2ccccc2)[C@H](OCc2ccccc2)[C@H]1O (stereo partly drawn)
efficacy [1]: 70% | AC50 [2]: 31.6 µM (active) | AC50 [3]: 15.8 µM (active) | AC50 [4]: 15.8 µM (active)

CCCOC(C(=O)OC1CCN(C)CC1)(c1ccccc1)c1ccccc1
efficacy [1]: 30.9% | AC50 [2]: 7.94 µM (active) | AC50 [3]: 7.08 µM (active) | AC50 [4]: 7.08 µM (active)

CC(=O)c1ccc2c(c1)N(CCCN(C)C)c1ccccc1S2
efficacy [1]: 87% | AC50 [2]: 12.6 µM (active) | AC50 [3]: 12.6 µM (active) | AC50 [4]: 12.6 µM (active)

CN1CCC(=C2c3ccccc3CCc3cccnc32)CC1
efficacy [1]: 39.6% | AC50 [2]: 22.4 µM (active) | AC50 [3]: 31.6 µM (active) | AC50 [4]: 31.6 µM (active)

Cc1ccc2c(c1)c1c3n2CCNC3CCC1 (stereo not drawn)
efficacy [1]: 68.3% | AC50 [2]: 28.2 µM (active) | AC50 [3]: 28.2 µM (active) | AC50 [4]: 28.2 µM (active)

Fc1ccc(C(c2ccc(F)cc2)N2CCN(C/C=C/c3ccccc3)CC2)cc1
efficacy [1]: 37.6% | AC50 [2]: 12.6 µM (active) | AC50 [3]: 11.2 µM (active) | AC50 [4]: 11.2 µM (active)

COc1cc2c(cc1OC)-c1cc(=Nc3c(C)cc(C)cc3C)n(C)c(=O)n1CC2
efficacy [1]: 20.5% | AC50 [2]: 15.8 µM (active) | AC50 [3]: 15.8 µM (active) | AC50 [4]: 15.8 µM (active)

C=C1c2cccc(O)c2C(O)=C2C(=O)[C@]3(O)C(O)=C(C(N)=O)C(=O)[C@@H](N(C)C)[C@@H]3[C@@H](O)[C@H]12
efficacy [1]: 38.3% | AC50 [2]: 7.08 µM (active) | AC50 [3]: 6.31 µM (active) | AC50 [4]: 6.31 µM (active)

OCc1cc(C(O)CNCCCCCCOCCCCc2ccccc2)ccc1O (stereo not drawn)
efficacy [1]: 98.5% | AC50 [2]: 7.94 µM (active) | AC50 [3]: 7.08 µM (active) | AC50 [4]: 7.08 µM (active)

CN1CCC(OC(c2ccccc2)c2ccccc2)CC1
efficacy [1]: 74.4% | AC50 [2]: 14.1 µM (active) | AC50 [3]: 10 µM (active) | AC50 [4]: 10 µM (active)

O=C1NCN(c2ccccc2)C12CCN(CCCC(c1ccc(F)cc1)c1ccc(F)cc1)CC2
efficacy [1]: 83.4% | AC50 [2]: 1.41 µM (active) | AC50 [3]: 1.26 µM (active) | AC50 [4]: 1.26 µM (active)

CC1(C)[C@H](C(=O)O)N2C(=O)C[C@H]2S1(=O)=O
efficacy [1]: 90.1% | AC50 [2]: 15.8 µM (active) | AC50 [3]: 11.2 µM (active) | AC50 [4]: 11.2 µM (active)

NC(=O)C1(N2CCCCC2)CCN(CCCN2c3ccccc3CCc3ccc(Cl)cc32)CC1
efficacy [1]: -222% | AC50 [2]: 3.98 µM (active) | AC50 [3]: 3.55 µM (active) | AC50 [4]: 3.55 µM (active)

O=C(Nc1ccc(Cl)cc1)Nc1ccc(Cl)c(C(F)(F)F)c1
efficacy [1]: -174% | AC50 [2]: 28.2 µM (active) | AC50 [3]: 8.91 µM (active) | AC50 [4]: 8.91 µM (active)

Cc1c(C(=O)NN2CCCCC2)nn(-c2ccc(Cl)cc2Cl)c1-c1ccc(Cl)cc1
efficacy [1]: 55.3% | AC50 [2]: 14.1 µM (active) | AC50 [3]: 11.2 µM (active) | AC50 [4]: 11.2 µM (active)

C#CCN(C)CCCOc1ccc(Cl)cc1Cl
efficacy [1]: -19.7% | AC50 [2]: 39.8 µM (active) | outcome [3]: inactive | AC50 [4]: 39.8 µM (active)

CCCCc1ccc2nc(NC(=O)OC)[nH]c2c1
efficacy [1]: 19% | AC50 [2]: 15.8 µM (active) | outcome [3]: inactive | outcome [4]: inactive

CN1CCC(=C2c3ccccc3Sc3ccccc32)CC1
efficacy [1]: 61.5% | AC50 [2]: 8.91 µM (active) | AC50 [3]: 5.01 µM (active) | AC50 [4]: 5.01 µM (active)

C[C@@H](C1=C(CCN(C)C)Cc2ccccc21)c1ccccn1
efficacy [1]: 89% | AC50 [2]: 12.6 µM (active) | AC50 [3]: 10 µM (active) | AC50 [4]: 10 µM (active)

COC(=O)C1=C(C)NC(C)=C(C(=O)OCCCN2CCC(c3ccccc3)(c3ccccc3)CC2)C1c1cccc([N+](=O)[O-])c1 (stereo not drawn)
efficacy [1]: -179% | AC50 [2]: 2.82 µM (active) | AC50 [3]: 2.51 µM (active) | AC50 [4]: 2.51 µM (active)

Cc1cc(C(C)(C)C)c(O)c(C)c1CC1=NCCN1
efficacy [1]: 52% | AC50 [2]: 39.8 µM (active) | outcome [3]: inactive | AC50 [4]: 39.8 µM (active)

CN(C)CCCOc1nn(Cc2ccccc2)c2ccccc12
efficacy [1]: 54.9% | AC50 [2]: 7.94 µM (active) | AC50 [3]: 3.55 µM (active) | AC50 [4]: 3.55 µM (active)

COc1cccc(N(C)C(=S)Oc2ccc3c(c2)CCCC3)n1
efficacy [1]: 84.1% | AC50 [2]: 17.8 µM (active) | AC50 [3]: 28.2 µM (active) | AC50 [4]: 28.2 µM (active)

Oc1cccc(-c2c3nc(c(-c4cccc(O)c4)c4ccc([nH]4)c(-c4cccc(O)c4)c4nc(c(-c5cccc(O)c5)c5ccc2[nH]5)CC4)C=C3)c1
efficacy [1]: 82.1% | AC50 [2]: 20 µM (active) | AC50 [3]: 22.4 µM (active) | AC50 [4]: 22.4 µM (active)

C[C@@]12C(=O)OC(=O)[C@]1(C)C1CCC2O1
efficacy [1]: 65.6% | AC50 [2]: 5.62 µM (active) | AC50 [3]: 7.94 µM (active) | AC50 [4]: 7.94 µM (active)

CCCCCCCCCCCCCCNCCO
efficacy [1]: 123% | AC50 [2]: 15.8 µM (active) | AC50 [3]: 12.6 µM (active) | AC50 [4]: 12.6 µM (active)

O=C(NC1CCN(CCc2c[nH]c3ccccc23)CC1)c1ccccc1
efficacy [1]: 90.8% | AC50 [2]: 25.1 µM (active) | AC50 [3]: 35.5 µM (active) | AC50 [4]: 35.5 µM (active)

CN(C)CC/C=C1\c2ccccc2Sc2ccc(Cl)cc21
efficacy [1]: -98.3% | AC50 [2]: 3.16 µM (active) | AC50 [3]: 3.16 µM (active) | AC50 [4]: 3.16 µM (active)

CCOc1ccc(Cc2nccc3cc(OCC)c(OCC)cc23)cc1OCC
efficacy [1]: 94.1% | AC50 [2]: 39.8 µM (active) | outcome [3]: inactive | AC50 [4]: 39.8 µM (active)

CCN1C(=O)c2ccccc2C1Nc1ccc(OCCN2CCCCC2)cc1 (stereo not drawn)
efficacy [1]: 33.9% | AC50 [2]: 12.6 µM (active) | AC50 [3]: 15.8 µM (active) | AC50 [4]: 15.8 µM (active)

C[C@@H]1C[C@H]2[C@@H]3CCC4=CC(=O)C=C[C@]4(C)[C@@]3(Cl)[C@@H](O)C[C@]2(C)[C@@]1(OC(=O)c1ccco1)C(=O)CCl
efficacy [1]: 39.8% | AC50 [2]: 25.1 µM (active) | AC50 [3]: 10 µM (active) | AC50 [4]: 10 µM (active)

CO[C@@H]1[C@@H](O[C@@H]2O[C@H](C)[C@@H](O[C@H]3C[C@@](C)(O)[C@@H](O)[C@H](C)O3)[C@H](N(C)C)[C@H]2O)[C@@H](CC=O)C[C@@H](C)[C@@H](O[C@@H]2CC[C@H](N(C)C)[C@@H](C)O2)/C=C/C=C/C[C@@H](C)OC(=O)C[C@H]1OC(C)=O
efficacy [1]: 64.5% | AC50 [2]: 3.16 µM (active) | AC50 [3]: 3.55 µM (active) | AC50 [4]: 3.55 µM (active)

CN(C)CCOC(c1ccccc1)c1ccccc1
efficacy [1]: 60.8% | AC50 [2]: 20 µM (active) | AC50 [3]: 17.8 µM (active) | AC50 [4]: 17.8 µM (active)

CC(C)(C)C(=O)OCOC(=O)C1N2C(=O)CC2S(=O)(=O)C1(C)C (stereo not drawn)
efficacy [1]: 65.1% | AC50 [2]: 3.98 µM (active) | AC50 [3]: 3.16 µM (active) | AC50 [4]: 3.16 µM (active)

CN(C)CCOC(c1ccccc1)c1ccc(Br)cc1 (stereo not drawn)
efficacy [1]: 63.8% | AC50 [2]: 11.2 µM (active) | AC50 [3]: 11.2 µM (active) | AC50 [4]: 11.2 µM (active)

CCN(CC)CCOc1ccc(C(O)(Cc2ccc(Cl)cc2)c2ccc(C)cc2)cc1 (stereo not drawn)
efficacy [1]: -145% | AC50 [2]: 2.51 µM (active) | AC50 [3]: 1.78 µM (active) | AC50 [4]: 1.78 µM (active)

Clc1ccc(Cn2c(CN3CCCC3)nc3ccccc32)cc1
efficacy [1]: 99.2% | AC50 [2]: 28.2 µM (active) | AC50 [3]: 22.4 µM (active) | AC50 [4]: 22.4 µM (active)

O=C(CN1CCN(Cc2ccc3c(c2)OCO3)CC1)N1c2ccccc2Sc2ccccc21
efficacy [1]: 86.4% | AC50 [2]: 39.8 µM (active) | AC50 [3]: 25.1 µM (active) | AC50 [4]: 25.1 µM (active)

CC(=O)O[C@]1(C(C)=O)CC[C@H]2[C@@H]3C=C(Cl)C4=CC(=O)CC[C@]4(C)[C@H]3CC[C@@]21C
efficacy [1]: 83.2% | AC50 [2]: 28.2 µM (active) | AC50 [3]: 28.2 µM (active) | AC50 [4]: 28.2 µM (active)

O=c1c(-c2ccccc2)c1-c1ccccc1
efficacy [1]: 22% | AC50 [2]: 39.8 µM (active) | AC50 [3]: 39.8 µM (active) | AC50 [4]: 39.8 µM (active)

c1ccc(-c2ccc(C(c3ccccc3)n3ccnc3)cc2)cc1 (stereo not drawn)
efficacy [1]: 98.3% | AC50 [2]: 12.6 µM (active) | AC50 [3]: 14.1 µM (active) | AC50 [4]: 14.1 µM (active)

O=C(c1ccc(F)cc1)C1CCN(CCn2c(=S)[nH]c3ccccc3c2=O)CC1
efficacy [1]: 48.9% | AC50 [2]: 35.5 µM (active) | AC50 [3]: 17.8 µM (active) | AC50 [4]: 17.8 µM (active)

O=C(c1cc(O)c(O)c(O)c1)c1ccc(O)c(O)c1O
efficacy [1]: 38.9% | AC50 [2]: 1.78 µM (active) | AC50 [3]: 1.78 µM (active) | AC50 [4]: 1.78 µM (active)

O=C(Nc1ccccc1)OCC(CN1CCCCC1)OC(=O)Nc1ccccc1 (stereo not drawn)
efficacy [1]: 31.7% | AC50 [2]: 10 µM (active) | AC50 [3]: 10 µM (active) | AC50 [4]: 10 µM (active)

COC1=C(OC)C(=O)C(CCCCCCCCCCO)=C(C)C1=O
efficacy [1]: 52% | outcome [2]: inactive | outcome [3]: inactive | outcome [4]: inactive

C[C@@H]1CN(CCCn2c3ccccc3c3ccccc32)C[C@H](C)N1
efficacy [1]: -134% | AC50 [2]: 3.16 µM (active) | AC50 [3]: 3.16 µM (active) | AC50 [4]: 3.16 µM (active)
